Reference: PubChem BioAssay AID596 (National Center for Advancing Translational Sciences (NCATS), 2007)
Screen size: about 71,000 compounds; about 1,400 (2%) were called active. About 3% were inconclusive and are not listed. For the sample, actives were picked, then their nearest neighbours and some compounds at random. A number with no mark means an inactive call. The call rests on the fitted dose curve; in most records, active means well fitted curve in the direction sought with a large enough effect; inconclusive means small, poorly fitted or top-dose-only effect; inactive means no such curve, though single readings can be large or run the other way.

Each compound was assayed against Microtubule-associated protein tau (Homo sapiens) (UniProt P10636) (assay: qHTS Assay for Tau Filament Binding). Conditions: recombinant tau filaments, thioflavin S fluorescence, 15 h, filaments grown with octadecylsulfate alongside compound; series mostly up to 57.1 µM; activity change, negative = inhibition: at the top concentration.
Sequence of Microtubule-associated protein tau (Homo sapiens) (P10636 whole entry, looked up): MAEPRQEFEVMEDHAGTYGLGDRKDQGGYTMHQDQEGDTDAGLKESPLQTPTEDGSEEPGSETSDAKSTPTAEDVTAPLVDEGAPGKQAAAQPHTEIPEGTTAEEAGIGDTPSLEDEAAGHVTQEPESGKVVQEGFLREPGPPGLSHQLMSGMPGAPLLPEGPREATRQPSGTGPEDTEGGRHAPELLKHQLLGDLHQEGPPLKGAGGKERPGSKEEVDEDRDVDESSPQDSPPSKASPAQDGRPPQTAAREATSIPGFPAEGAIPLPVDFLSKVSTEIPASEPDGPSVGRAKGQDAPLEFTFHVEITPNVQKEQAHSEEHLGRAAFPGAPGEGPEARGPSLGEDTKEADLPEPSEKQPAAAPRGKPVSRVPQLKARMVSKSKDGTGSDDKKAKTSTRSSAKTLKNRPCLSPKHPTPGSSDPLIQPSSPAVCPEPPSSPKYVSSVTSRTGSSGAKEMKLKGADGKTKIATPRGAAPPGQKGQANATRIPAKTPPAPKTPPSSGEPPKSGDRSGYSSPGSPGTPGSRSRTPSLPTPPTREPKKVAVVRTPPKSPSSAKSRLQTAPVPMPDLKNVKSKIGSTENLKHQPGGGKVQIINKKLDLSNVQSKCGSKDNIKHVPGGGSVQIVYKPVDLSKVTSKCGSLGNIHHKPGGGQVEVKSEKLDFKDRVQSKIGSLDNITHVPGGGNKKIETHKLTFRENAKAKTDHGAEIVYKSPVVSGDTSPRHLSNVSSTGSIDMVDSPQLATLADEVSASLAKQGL
Text: NIH Molecular Libraries Screening Centers Network [MLSCN]
NIH Chemical Genomics Center [NCGC]
Assay Provider: Jeffrey A. Kuret, Ohio State University
Tau monomers form filaments in vitro in the presence of anionic detergents or fatty acids. The dye Thioflavine S (ThS) binds to tau filaments and upon binding, increases in fluorescence several fold. Small molecules that displace ThS binding or prevent filament binding are identified by a reduction in ThS fluorescence. This assay used histidine-tagged, recombinant human tau protein containing the products of exons 2, 3, and 10 that was provided by Jeff Kuret, Ohio State University. To form filaments, 1 uM tau was incubated with 30 uM sodium octadecylsulfate (ODS) in reagent buffer (10 uM thioflavine S, 5 mM 1,4-dithioerythreitol (DTT), 100 mM sodium chloride, 10 mM HEPES pH 7.4) for 15 hrs at 37 C.
NCGC Assay Protocol Summary:
Assay Steps. Two uL/well of 2 uM tau in reagent buffer (10 uM thioflavine S, 5 mM DTT, 100 mM sodium chloride, 10 mM HEPES pH 7.4) was dispensed into solid black 1536-well plates. Twenty-three nL compound was transferred to the assay plate after which 2 uL/well of 60 uM ODS in reagent buffer was dispensed for a final assay volume of 4 uL /well. Following 15 hours of incubation at 37 C, fluorescence was detected by an Envision (Perkin Elmer) using 450/8 nm excitation and 510/23 nm emission.
Keywords: NIH Roadmap, MLSCN, MLI, MLSMR, qHTS, NCGC, Alzheimer's disease, Neurofibrillary lesions, tau, tubulin assembly, microtubule stability, cytoskeletal integrity, fibrillization, thioflavin dyes, Amyloidgenic
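Further: actives lower thioflavin S fluorescence by blocking filaments or displacing dye.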
On the % scale 0 is the no-effect control and ±100 the full control effect; potency means the concentration at half of the fitted maximal effect.

SMILES	activity change, negative = inhibition	Potency
O=C(c1csnn1)N1CCC2(CC1)CN(c1ncccn1)C2	-5.6%	
CCOc1ccc(NCCC(=O)c2ccc3c(c2)OCO3)cc1		25.1 µM (active)
COc1ccc(C(=O)Nc2ccc3c(c2)OCO3)cc1OC	-6%	
O=C(O)/C(=C/c1c(C(=O)O)[nH]c2cc(Cl)cc(Cl)c12)c1ccccc1	-6.4%	
Oc1ccc(-c2csc(Nc3cccnc3)n2)cc1	-0.1%	
CN(C)CCSc1nc(N)c2c3c(sc2n1)COC(C)(C)C3		12.6 µM (active)
COC(=O)CCNc1ccc2c(c1)OCCO2	1.2%	
CC(C)OCCCNc1nc2c(c(=O)n(Cc3ccccc3F)c(=O)n2C)n1C	8.7%	
CCCCCC(=O)Nc1ccc2oc(-c3ccncc3)nc2c1	-29.6%	
CCOc1cc(C(=S)N2CCOCC2)ccc1O	1%	
CCS(=O)(=O)N(C)[C@@H]1c2cc(C#N)ccc2OC(C)(C)[C@H]1O		39.8 µM (active)
O=C(C(Cc1ccccc1)n1cccc1)N1CCN(C2CCCCC2)CC1 (centres undefined)	-11.5%	
Cc1ccc(NC(=O)c2cc(-c3ccc(C)o3)nc3ccccc23)nc1		10 µM (active)
COc1ccc(Cl)cc1S(=O)(=O)Nc1cccc(C(=O)O)c1	11.9%	
COC(=O)c1[nH]c2ccccc2c1NS(=O)(=O)c1ccc(OC)cc1OC	0.1%	
CCc1c(C)nc(N)n2c(SCC(=O)N3CCN(c4ccccc4)CC3)nnc12	1.5%	
O=C1CCCc2c1[nH]c1ccc(Br)cc21	33.9%	
COc1ccc(COC(=O)c2n[nH]c3ccccc23)cc1F	18.2%	
CCCC(=O)Nc1cc(OCC)c(NC(=O)NC2CCCCC2)cc1OCC	0.7%	
Cc1cc(=O)oc(C)c1C(=O)Nc1cnc2ccccc2c1	288%	
CN(C(=O)COc1ccccc1)c1nnc(-c2ccncc2)s1	-17.9%	
CNc1ncnc2ccc(-c3cccc(NS(C)(=O)=O)c3)cc12	-8.5%	
CCC[C@@H]1C[C@@]1(CCC)[C@@H](NC(=O)c1ccccc1)c1ccc(C(=O)OC)cc1	9.7%	
CCc1c(C)n([O-])c2c([n+]1=O)CCCCC2	-6.7%	
CC(=O)N1CCC(C(=O)Nc2nc(-c3ccccc3)ns2)CC1		10 µM (active)
CCn1c(COc2cccc(OC)c2)nnc1SCC(=O)N1CCOCC1	3%	
N#Cc1nc(N)nc(N(c2ccccc2)c2ccccc2)n1		7.94 µM (active)

SMILES	activity change, negative = inhibition	Potency
CCc1ccc(N(CC)c2ncnc3nc[nH]c23)cc1	14.7%	
CCCCNC(=O)c1ccccc1NC(=O)c1ccccc1N(C)S(C)(=O)=O	-10.5%	
O=C(Cn1cnc2c(nnn2Cc2ccc(F)cc2)c1=O)NCc1ccc2c(c1)OCO2	7.3%	
C/C(CC(O)(/C=N/O)c1ccccc1)=N\O (centres undefined)	-19.4%	
CC(=O)c1cccc(S(=O)(=O)N2CCC(n3nnc4cc(F)ccc43)CC2)c1	-5.9%	
CCCC[C@@H]1C[C@H]1C(NC(=O)c1ccco1)c1ccc(C(=O)OC)cc1 (some centres undefined)	8.7%	
CCCC(=O)Nc1c(O)c2ccccc2[nH]c1=O	0.1%	
Cc1ccc(-n2c(N)c(C(=O)N3CCOCC3)sc2=S)c(C)c1	-6.7%	
c1ccc2sc(SCCSc3nc4ccccc4s3)nc2c1	-3.1% [at 11.4 µM]	
COc1ccccc1-c1nc(NCc2cccs2)c2ccccc2n1		2.51 µM (active)
CCOC(=O)C(C)Oc1cccc2c(=O)n(CC(=O)N3CCc4ccccc43)ccc12 (centres undefined)	40.3%	
CC(C)[C@H](CO)Nc1nc(Nc2cc(N)cc(Cl)c2)c2ncn(C(C)C)c2n1		31.6 µM (active)
CN1CCN(c2ncc3nc(-c4ccc(Cl)cc4)c(=O)n(-c4ccccc4)c3n2)CC1	220%	
C/C(=C\c1ccco1)C1Nc2cccc3cccc(c23)N1		15.8 µM (active)
O=c1nc(N2CCOCC2)nc2n1CCO2	-11.4%	
CCN(CC)S(=O)(=O)N1CCC(C(=O)NC(C)CCc2ccccc2)CC1 (centres undefined)	6%	
CCNc1ncc2ncc(=O)n(CCc3ccccc3)c2n1	13.6%	
COc1ccc(N)c(OC)c1	-13.8%	
CC1CCCC(NC(=O)CSc2nccn2C)C1C (centres undefined)	9%	
COCCNc1cc(-c2c(C)noc2C)ncn1	-2.4%	
Cc1noc(C)c1-c1cc(NCc2cccnc2)ncn1	5.5%	
COc1ccc(CCNC(=O)CCCCn2c(=O)[nH]c3ccccc3c2=O)cc1OC	-0.2%	
O=C(NCc1ccco1)c1cccn2c(=O)c3cc(Br)ccc3nc12		25.1 µM (active)
Cc1cc(C)c2c(n1)nn1c(N3CCOCC3)cc(C)nc21	18.9%	
CC(C)CO	-6.5%	
CCOc1cc(NC(=O)c2ccco2)c(OCC)cc1NC(=O)COc1ccccc1	-5.3%	
COC(=O)[C@@]1(Cc2ccc(OC)cc2)[C@H]2c3cc(C(=O)N4CCCC4)n(Cc4ccc(C(F)(F)F)nc4)c3C[C@H]2CN1C(=O)c1ccccc1	4.2%	
